Outcome and AC50 data for seven compounds are collected here from PubChem BioAssay (EPA / NIEHS).

The nature of test [1]: ATG_CRE_CIS: Attagene CIS-FACTORIAL HepG2 Assay for human cAMP Responsive Element (CRE) binding protein 3 (AID 2282926). As to conditions: HepG2 CRE cis-reporter, Attagene multiplexed mRNA; actives raise or lower the signal. In outline: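 We dosed HepG2 cells bearing multiple cis-promoter reporter units for 24 h and measured reporter mRNA by RT-PCR with capillary electrophoresis detection. Bidirectional concentration-response fitting used DMSO as negative control.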

Test [2] has as its target CCAAT/enhancer-binding protein beta (Homo sapiens) (UniProt P17676). Kind of test: ATG_C_EBP_CIS: Attagene CIS-FACTORIAL HepG2 Assay for human CCAAT/Enhancer Binding Protein (C/EBP) beta (AID 2282927). As to conditions: HepG2 Attagene cis-factorial transcription factor reporter; actives raise or lower the signal. In outline:
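Changes in reporter mRNA, rather than exogenous chimeric receptor activity, reflect native C/EBP signalling in transfected HepG2 cells dosed for 24 h; transcripts are detected by RT-PCR and capillary electrophoresis.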

Test [3] can be described thus: ATG_CMV_CIS: Attagene CIS-FACTORIAL HepG2 Assay for human CMV (Internal Marker) (AID 2282928).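 Also: endpoint acts as a background internal control marker rather than a target.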 Particulars: HepG2 CMV promoter reporter, transcription factor profiling; actives raise or lower the signal. In outline:
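Endogenous transcription factor activity read in HepG2 via transfected cis-promoter reporter units. After 24 h dosing, reporter mRNA measured by RT-PCR/capillary electrophoresis; gain or loss of signal fit relative to DMSO.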

Test [4] in a line: ATG_DR4_LXR_CIS: Attagene CIS-FACTORIAL HepG2 Assay for human Liver X Receptor (LXR), DR4 submotif (AID 2282929). Particulars: HepG2 Attagene DR4 cis-reporter, mRNA transcription; actives raise or lower the signal. The essentials: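 HepG2, transient MRTU transfection, cis-element (DR4) promoter; 24 h compound exposure; total RNA → oligo(dT) RT → PCR → 6-FAM primer extension → HpaI cut → CE. Gain/loss vs DMSO, bidirectional fit.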

The nature of test [5]: ATG_AP_1_CIS: Attagene CIS-FACTORIAL HepG2 Assay for human Activator Protein 1 (AP-1) (AID 2282931). Particulars: HepG2 Attagene cis-factorial AP-1 reporter mRNA; actives raise or lower the signal. In outline:
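Transient MRTU transfection of HepG2 → 24 h chemical treatment → RNA isolation, RT-PCR, 6-FAM labelling, HpaI digest → capillary electrophoresis. Fit: bidirectional, DMSO negative control.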

Test [6] in a line: ATG_AP_2_CIS: Attagene CIS-FACTORIAL HepG2 Assay for human Activator Protein 2 (AP-2) (AID 2282932). Particulars: HepG2 AP-2 cis-reporter, Attagene transcription factor profiling; actives raise or lower the signal. In outline: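 Step one: transient transfection of HepG2 with reporter transcription units. Step two: 24 h chemical exposure. Step three: RNA extraction, RT-PCR, labelled fragment analysis by capillary electrophoresis; DMSO serves as baseline.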

Test [7] in a line: ATG_BRE_CIS: Attagene CIS-FACTORIAL HepG2 Assay for human Bone Morphogenetic Protein (BMP) Response Element (BRE) (AID 2282933). Particulars: HepG2 BMP response element reporter, Attagene transcription factor profiling; actives raise or lower the signal. The essentials:
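Fluorescence-labelled reporter cDNA fragments, separated by capillary electrophoresis, gave the signal for this component of a 52-readout multiplex. HepG2 cells were transfected, exposed to chemicals for 24 h, and compared with DMSO using bidirectional fitting.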

The target in test [8] is Retinoic acid receptor alpha (Homo sapiens) (UniProt P10276). Kind of test: ATG_DR5_RAR_CIS: Attagene CIS-FACTORIAL HepG2 Assay for human Retinoic Acid Receptor Alpha (RARE), DR5 submotif (AID 2282934). As to conditions: HepG2 Attagene cis-factorial RARE DR5 reporter, mRNA; actives raise or lower the signal. In outline: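 HepG2, transient cis-reporter transfection, 24 h exposure. mRNA readout: RT-PCR, FAM label, HpaI cut, capillary electrophoresis. DMSO baseline, gain/loss fitting.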

Test [9] addresses Transcription factor E2F1 (Homo sapiens) (UniProt Q01094). Kind of test: ATG_E2F_CIS: Attagene CIS-FACTORIAL HepG2 Assay for human E2F Transcription Factor 1 (AID 2282935). Particulars: HepG2 Attagene cis-reporter, E2F reporter RNA transcripts; actives raise or lower the signal. The essentials:
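Total RNA from 24 h-treated, reporter-transfected HepG2 cells undergoes DNase I treatment, oligo(dT) reverse transcription, PCR and 6-FAM primer extension before capillary electrophoresis.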

Test [10] is described as follows: ATG_E_Box_CIS: Attagene CIS-FACTORIAL HepG2 Assay for human Enhancer Box (E-box) (AID 2282936). Particulars: HepG2 E-box cis-reporter transcription, actives raise or lower the signal. The essentials: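 DMSO served as negative control and baseline for bidirectional fitting. Human hepatoma HepG2 cells, transiently transfected with cis-reporter constructs, were dosed 24 h; reporter mRNA read by RT-PCR and capillary electrophoresis.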

Test [11] can be described thus: ATG_M_61_CIS: Attagene CIS-FACTORIAL HepG2 Assay for M61 Transcription Factor (Internal Marker) (AID 2282937). Particulars: HepG2 Attagene CIS-FACTORIAL M61 internal marker reporter; actives raise or lower the signal. In outline:
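Human liver HepG2, transient MRTU transfection (cis promoter elements), 24 h compound. Total RNA → oligo(dT) RT → PCR → FAM label → HpaI → CE. Internal background marker; bidirectional fitting, DMSO = baseline.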

The nature of test [12]: ATG_EGR_CIS: Attagene CIS-FACTORIAL HepG2 Assay for human Early Growth Response 1 (EGR1) (AID 2282938). Particulars: HepG2 Attagene CIS-FACTORIAL EGR reporter mRNA; actives raise or lower the signal. The essentials: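 Transient transfection of human HepG2 with multiple cis-regulated reporter units, chemical exposure 24 h, total RNA isolated. Reverse transcription, PCR, fluorescent labelling and capillary electrophoresis quantify reporter transcripts; activity fitted bidirectionally against DMSO.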

Test [13] in a line: ATG_M_19_CIS: Attagene CIS-FACTORIAL HepG2 Assay for M19 Transcription Factor (Internal Marker) (AID 2282939). Particulars: HepG2 Attagene CIS-FACTORIAL M19 internal marker reporter; actives raise or lower the signal. In outline: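 HepG2, MRTU transient transfection, 24 h dosing. Total RNA → RT-PCR → 6-FAM primer extension → HpaI digest → CE fluorescence. Bidirectional curve fit, DMSO negative control.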

Test [14] in a line: ATG_ERE_CIS: Attagene CIS-FACTORIAL HepG2 Assay for Estrogen Response Element (ERE) (AID 2282940). As to conditions: HepG2 ERE cis-reporter, Attagene RNA transcript; actives raise or lower the signal. In outline:
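After a 24 h chemical treatment, RNA from reporter-transfected HepG2 cells is reverse-transcribed, PCR-amplified and fluorescently labelled. Fragments separated by capillary electrophoresis give reporter signal; DMSO serves as negative control.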

Test [15] can be described thus: ATG_Ets_CIS: Attagene CIS-FACTORIAL HepG2 Assay for human Erythroblast Transformation Specific (ETS) (AID 2282941). As to conditions: HepG2 ETS cis-reporter transcription, actives raise or lower the signal. In outline: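 Steps: transfect HepG2 with multiple reporter units; treat compound 24 h; isolate RNA, DNase-treat, reverse-transcribe; PCR-amplify, label with 6-FAM, digest with HpaI; separate by capillary electrophoresis. Activity fitted both directions versus DMSO.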

Test [16] addresses Hepatocyte nuclear factor 3-beta (Homo sapiens) (UniProt Q9Y261). Kind of test: ATG_FoxA2_CIS: Attagene CIS-FACTORIAL HepG2 Assay for human Forkhead box A2 (FOXA2) (AID 2282942). As to conditions: HepG2 cis-reporter transcription factor activity, 24 h; actives raise or lower the signal. The essentials:
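Transient MRTU transfection of HepG2 liver cells; 24 h treatment; total RNA → oligo(dT) RT → PCR → FAM primer extension → HpaI cut → CE. Bidirectional fit vs DMSO.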

The nature of test [17]: ATG_FoxO_CIS: Attagene CIS-FACTORIAL HepG2 Assay for human Forkhead box O (FoxO) (AID 2282943). As to conditions: HepG2 Attagene cis-reporter, FoxO element, mRNA; actives raise or lower the signal. The essentials:
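Human hepatoma HepG2 cells carry transiently introduced reporter transcription units controlled by cis promoter elements. Chemical treatment lasted 24 h, and mRNA signal was compared with DMSO.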

Test [18] can be described thus: ATG_GATA_CIS: Attagene CIS-FACTORIAL HepG2 Assay for human GATA Binding Protein (AID 2282944). Particulars: HepG2 GATA cis-element reporter, Attagene multiplex mRNA; actives raise or lower the signal. In outline: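 Cells: HepG2, transiently transfected with cis-regulated reporter transcription units. Exposure: 24 h. Detection: RT-PCR plus capillary electrophoresis of FAM-labeled fragments. Analysis: bidirectional, DMSO as baseline.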

The nature of test [19]: ATG_GLI_CIS: Attagene CIS-FACTORIAL HepG2 Assay for human Zinc Finger Protein GLI1 (AID 2282945). As to conditions: HepG2, Attagene cis-factorial reporter mRNA, GLI element; actives raise or lower the signal. In outline: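 Bidirectional curve fits relative to DMSO, using reporter mRNA levels from RT-PCR plus capillary electrophoresis. Cells were HepG2 transiently carrying cis-regulated reporter constructs, harvested 24 h after dosing.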

The target in test [20] is Aryl hydrocarbon receptor (Homo sapiens) (UniProt P35869). Kind of test: ATG_Ahr_CIS: Attagene CIS-FACTORIAL HepG2 Assay for human Aryl Hydrocarbon Receptor (Ahr) (AID 2282930). As to conditions: HepG2 AhR cis-factorial reporter transcription; actives raise or lower the signal. In outline: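 HepG2, transient MRTU (cis) transfection, 24 h exposure. RNA → cDNA → PCR → 6-FAM primer extension → HpaI 2 h 37 C → CE. Fit: bidirectional, DMSO baseline.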

Each structure is given as a SMILES string. Active and inactive are the calls of the source. The calls were made as follows: active = hit-call score of the fitted dose curve at least 0.9, where 1 is the maximum; inactive = score below 0.9.

Chain of CCAAT/enhancer-binding protein beta (Homo sapiens) (P17676 whole entry, looked up): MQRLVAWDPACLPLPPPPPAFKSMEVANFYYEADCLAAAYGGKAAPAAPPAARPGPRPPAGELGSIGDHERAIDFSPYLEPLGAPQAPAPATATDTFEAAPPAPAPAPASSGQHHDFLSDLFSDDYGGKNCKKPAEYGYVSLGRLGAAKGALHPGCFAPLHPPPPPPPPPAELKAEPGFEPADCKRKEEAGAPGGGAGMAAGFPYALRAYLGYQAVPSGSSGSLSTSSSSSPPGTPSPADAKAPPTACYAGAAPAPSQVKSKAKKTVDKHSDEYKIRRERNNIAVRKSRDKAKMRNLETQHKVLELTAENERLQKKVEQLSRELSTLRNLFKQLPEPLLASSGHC
Chain of Retinoic acid receptor alpha (Homo sapiens) (P10276 whole entry, looked up): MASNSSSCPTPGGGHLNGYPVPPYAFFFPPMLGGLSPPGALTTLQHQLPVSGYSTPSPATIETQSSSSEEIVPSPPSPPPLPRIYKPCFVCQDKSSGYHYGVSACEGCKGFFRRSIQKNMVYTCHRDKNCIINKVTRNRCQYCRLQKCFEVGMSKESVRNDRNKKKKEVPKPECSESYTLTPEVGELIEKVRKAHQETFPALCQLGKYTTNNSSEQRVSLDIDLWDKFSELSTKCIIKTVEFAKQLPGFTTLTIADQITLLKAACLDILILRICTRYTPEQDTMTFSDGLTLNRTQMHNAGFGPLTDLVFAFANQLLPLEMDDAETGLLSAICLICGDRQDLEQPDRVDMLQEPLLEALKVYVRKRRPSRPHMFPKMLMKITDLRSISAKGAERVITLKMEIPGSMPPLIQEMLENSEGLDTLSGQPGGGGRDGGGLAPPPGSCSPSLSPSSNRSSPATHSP
Chain of Aryl hydrocarbon receptor (Homo sapiens) (P35869 whole entry, looked up): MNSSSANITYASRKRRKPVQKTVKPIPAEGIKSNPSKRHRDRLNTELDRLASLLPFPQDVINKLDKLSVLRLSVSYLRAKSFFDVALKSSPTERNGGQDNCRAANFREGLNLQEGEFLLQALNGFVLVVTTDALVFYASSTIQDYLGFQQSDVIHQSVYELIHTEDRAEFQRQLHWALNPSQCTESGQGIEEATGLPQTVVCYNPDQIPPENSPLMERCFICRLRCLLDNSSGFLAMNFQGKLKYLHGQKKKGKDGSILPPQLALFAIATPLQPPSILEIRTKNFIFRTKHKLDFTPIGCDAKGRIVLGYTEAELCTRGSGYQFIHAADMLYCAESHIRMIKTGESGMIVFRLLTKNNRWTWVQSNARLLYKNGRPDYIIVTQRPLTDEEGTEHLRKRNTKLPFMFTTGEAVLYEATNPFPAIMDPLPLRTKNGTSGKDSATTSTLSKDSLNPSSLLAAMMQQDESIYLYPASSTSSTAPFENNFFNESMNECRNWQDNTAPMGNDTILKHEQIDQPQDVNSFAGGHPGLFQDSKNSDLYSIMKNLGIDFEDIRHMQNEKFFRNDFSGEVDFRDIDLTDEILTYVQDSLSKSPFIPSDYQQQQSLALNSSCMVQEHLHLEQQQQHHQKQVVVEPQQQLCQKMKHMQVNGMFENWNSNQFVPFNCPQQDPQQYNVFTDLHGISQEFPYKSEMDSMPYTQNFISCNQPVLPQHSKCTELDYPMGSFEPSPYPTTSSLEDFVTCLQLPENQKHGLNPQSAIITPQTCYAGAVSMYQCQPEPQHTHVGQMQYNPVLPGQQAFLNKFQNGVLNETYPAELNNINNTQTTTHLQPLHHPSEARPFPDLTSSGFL
Chain of Transcription factor E2F1 (Homo sapiens) (Q01094 whole entry, looked up): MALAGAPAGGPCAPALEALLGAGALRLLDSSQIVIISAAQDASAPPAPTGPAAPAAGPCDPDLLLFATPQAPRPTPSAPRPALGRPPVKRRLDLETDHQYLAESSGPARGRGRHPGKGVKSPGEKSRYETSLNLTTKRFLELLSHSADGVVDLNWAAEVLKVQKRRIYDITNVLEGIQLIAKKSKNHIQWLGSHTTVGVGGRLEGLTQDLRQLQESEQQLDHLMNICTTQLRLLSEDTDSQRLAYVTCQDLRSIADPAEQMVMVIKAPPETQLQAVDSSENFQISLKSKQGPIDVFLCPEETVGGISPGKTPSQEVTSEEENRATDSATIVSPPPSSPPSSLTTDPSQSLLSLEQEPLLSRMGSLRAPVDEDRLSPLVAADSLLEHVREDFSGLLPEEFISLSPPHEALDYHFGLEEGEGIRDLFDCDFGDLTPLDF
Chain of Hepatocyte nuclear factor 3-beta (Homo sapiens) (Q9Y261 whole entry, looked up): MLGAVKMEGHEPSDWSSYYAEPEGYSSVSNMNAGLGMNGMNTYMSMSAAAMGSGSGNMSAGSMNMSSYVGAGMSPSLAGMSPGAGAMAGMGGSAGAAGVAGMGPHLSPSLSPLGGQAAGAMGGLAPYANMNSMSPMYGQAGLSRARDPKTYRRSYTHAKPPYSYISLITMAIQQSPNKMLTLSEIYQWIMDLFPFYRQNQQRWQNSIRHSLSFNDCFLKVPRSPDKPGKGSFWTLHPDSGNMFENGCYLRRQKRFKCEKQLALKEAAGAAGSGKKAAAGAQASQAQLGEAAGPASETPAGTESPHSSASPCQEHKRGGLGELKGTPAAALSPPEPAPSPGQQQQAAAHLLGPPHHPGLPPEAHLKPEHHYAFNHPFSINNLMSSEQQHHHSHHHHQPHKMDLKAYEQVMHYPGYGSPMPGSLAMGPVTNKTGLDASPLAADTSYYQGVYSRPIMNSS

As for `CCCc1ccccc1`, the call in [1], in [2], in test [3], in test [4], in test [5] and in test [6] was inactive. Besides, the result in test [7], in test [8], in test [9], in test [10], in test [11] and in test [12] was inactive. The call in [13], in [14], in test [15], in [16], in test [17] and in test [18] was inactive. Also, the result in test [19] was inactive.
With `O=C(O)c1ccc2c(c1)nc(C(=O)NC1CCN(C3CC3)CC1)n2Cc1cc(-c2ccc(Cl)s2)on1`, the result in test [1], in test [2], in test [3], in [4], in test [20] and in test [5] was inactive. The compound was called inactive in test [6], in test [9], in test [10], in test [11], in [12] and in [13]. Besides, the compound was classed as inactive in [14], in test [15], in [16], in test [17], in test [18] and in test [19].
Turning to `NC(N)=O`, the outcome in test [1], in test [2], in test [3], in [4], in test [5] and in test [6] was inactive. In addition, the compound was called inactive in test [7], in test [10], in test [11], in test [12], in test [13] and in [14]. In addition, the compound was classed as inactive in test [15], in test [16], in [17] and in [19].
As to `OC(CCl)CCl`, the compound was called inactive in test [1], in [2], in test [3], in [4], in test [20] and in test [5]. Further, the compound was called inactive in test [6], in test [9], in test [10], in test [11], in test [12] and in test [13]. The call in [14], in test [15], in test [16], in [17], in test [18] and in test [19] was inactive.
Turning to `CCN(CC)C(=S)SSC(=S)N(CC)CC`, the AC50 is 76 µM (active) in test [1]; 173 µM (active) in test [3]; 25.8 µM (active) in [5]; 142 µM (active) in [7]; 18.9 µM (active) in test [10]; 125 µM (active) in test [12]. Further, the AC50 in [15] is 158 µM (active); in [17] it was 152 µM (active); in [18] it was 158 µM (active); in test [19], 153 µM (active). Also, the result in test [2], in test [20], in [6], in [9], in test [11] and in test [13] was inactive. In addition, the compound was called inactive in test [14].
Regarding `CCCCCCCC1CCC(=O)O1` (stereo not drawn), the outcome in [2], in test [3], in [4], in [20], in test [6] and in [7] was inactive. For the same compound, the compound was called inactive in test [8], in test [9], in test [10], in test [11], in [12] and in [13]. Also, the result in test [14], in test [15], in test [16], in [17], in test [18] and in [19] was inactive.
On to `CCCOc1ccc(S(=O)(=O)N2CCN(CC)CC2)cc1-c1nc2c(CC)n(Cc3ccccn3)nc2c(=O)[nH]1`, for which the compound was called inactive in test [1], in test [2], in [3], in test [20], in test [5] and in [6]. For the same compound, the compound was classed as inactive in test [8], in test [10], in [11], in test [13], in [14] and in test [15]. The compound was called inactive in [16], in test [17] and in test [19]. In addition, the AC50 in test [4] was 150 µM (active); in test [12], 22.2 µM (active).

As a reminder, the AC50 is the midpoint of the concentration-response curve, whichever way the signal moves.
